From PubChem BioAssay
Only some compounds are listed: those with a hit (about 4.6% of all), similar ones and a draw of the others.
hcDAF-12 act: H. contortus DAF-12 nuclear receptor activators, primary screen, cell-based, luminescence, HEK293, lit1-tk-luc reporter | 370,000 tested, 1.4% active | activation, % at 6.8 µM | HEK293 hcDAF-12 lit1-tk-luc reporter; 0% DMSO, 100% Δ7-dafachronic acid;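 active means activation above the mean of all tested compounds plus 3 SD, cut at about 5.5% in these data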;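 further: 100% = response to 3 µM Δ7-dafachronic acid high control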
hgDAF12 agonist: H. glycines DAF-12 receptor agonists, primary screen, cell-based, luminescence, HEK293, GAL4 fusion, UAS-luciferase; Nuclear hormone receptor DAF-12 (Heterodera glycines), GAL4 fusion; HEK293 GAL4-hgDAF12 UAS-luciferase reporter, agonist luminescence; normalized to butyrate control; activation, % at 6.8 µM; 370,000 tested, 1.8% active;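 active means activation above a cutoff set at the mean of all screened compounds plus 3 SD, cut at about 10% in these data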;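 further: 0% = DMSO wells and 100% = sodium butyrate wells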
ssDAF-12 act: S. stercoralis DAF-12 nuclear receptor activators, primary screen, cell-based, luminescence, HEK293, GRIP1 co-expression, lit1-tk-luc. activation, % at 6.8 µM. 370,000 tested, 1% active. Nuclear hormone receptor DAF-12 (Strongyloides stercoralis). AID 652126, 2013. HEK293 ssDAF-12/GRIP1 lit1-tk-luc reporter; % of 3 µM dafachronic acid response;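 active means activation above the mean over all tested compounds plus 3 SD, cut at about 0.9% in these data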;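 further: 0% = DMSO-only wells and 100% = 3 µM delta7-dafachronic acid wells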
Wee1 stabilizer: Wee1 degradation inhibitors, primary screen, cell-based, HeLa, Wee1K328M-luciferase, luminescence. HeLa Luc-Wee1K328M stability; 100% = proteasome inhibitor MG132 effect. Wee1-like protein kinase (Homo sapiens), P30291. reporter increase, % at 5 µM. 220,000 tested, 1.2% active;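 active means activation above the mean of all tested compounds plus 3 SD, set per screening run, cut at about 8.8% in these data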;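 further: cells exposed to compound for 20 h before luminescence read; 0% = DMSO alone and 100% = MG132 at 30 µM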
Target sequence (P30291 whole entry K328M): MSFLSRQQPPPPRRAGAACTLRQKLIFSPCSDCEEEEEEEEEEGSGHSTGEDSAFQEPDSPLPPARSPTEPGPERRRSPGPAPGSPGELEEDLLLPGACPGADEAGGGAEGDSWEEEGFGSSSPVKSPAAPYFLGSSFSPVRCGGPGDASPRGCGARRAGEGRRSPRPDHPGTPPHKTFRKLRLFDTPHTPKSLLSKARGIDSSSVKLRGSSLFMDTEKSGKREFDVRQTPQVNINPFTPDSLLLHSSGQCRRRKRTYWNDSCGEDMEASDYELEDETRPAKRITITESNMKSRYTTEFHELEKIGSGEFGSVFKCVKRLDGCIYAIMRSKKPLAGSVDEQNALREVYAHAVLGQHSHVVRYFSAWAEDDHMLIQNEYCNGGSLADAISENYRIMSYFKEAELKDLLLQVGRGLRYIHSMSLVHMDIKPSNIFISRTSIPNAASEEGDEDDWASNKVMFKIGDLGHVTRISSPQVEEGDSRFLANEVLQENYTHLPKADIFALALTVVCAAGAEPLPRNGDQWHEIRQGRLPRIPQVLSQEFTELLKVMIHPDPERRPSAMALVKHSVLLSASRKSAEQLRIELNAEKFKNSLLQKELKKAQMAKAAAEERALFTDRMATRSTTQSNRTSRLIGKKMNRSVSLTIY
DAX1 inh-1: DAX1 (NR0B1) inhibitors, primary screen, cell-based, HEK293, Gal4-DAX1, luciferase luminescence | Nuclear receptor subfamily 0 group B member 1 (Homo sapiens), P51843 | AID 504766, 2011 | 340,000 tested, 0.99% active | HEK293 Gal4-DAX1 luciferase reporter | inhibition, % at 6.75 µM;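 active means inhibition above the mean over all tested compounds plus 3 SD, cut at about 4.2% in these data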;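 further: 0% = DAX1-transfected cells with DMSO and 100% = empty-vector control cells with DMSO; inhibition shows as a rise in luminescence from relieved DAX1 repression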
DAX1 inh-2: DAX1 (NR0B1) inhibitors on StAR promoter, primary screen, cell-based, luminescence, SF-1 (NR5A1), full-length DAX-1; HEK293T StAR-luciferase reporter, SF-1/DAX-1 repression relief; inhibition, % at 6.8 µM; 370,000 tested, 1.1% active; AID 652010, 2013;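 active means inhibition above the mean over all tested compounds plus 3 SD, cut at about 3.6% in these data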;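 further: 0% = DAX-1 cells with DMSO and 100% = cells lacking DAX-1 with DMSO; higher inhibition means more luminescence from relief of DAX-1 repression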
LXRb hcDAF ctr: LXR agonists, Gal4 luciferase reporter, confirmation, counter-screen for hcDAF-12 agonist project, cell-based, luminescence, HEK293, H. contortus campaign | shares compounds with hcDAF-12 act | HEK293 Gal4-LXR tk-luc reporter, 24 h; normalized: DMSO 0%, positive control 100% | activation, % at 6.8 µM | 3,400 tested, under 10 active;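 active means mean percent activation of the reporter above a cutoff set as the average over tested compounds plus their standard deviation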
hcDAF12 conf: H. contortus DAF-12 receptor agonists, confirmation, cell-based, luminescence, HEK293, lit1-tk-luc, triplicate; shares compounds with hcDAF-12 act; HEK293 hcDAF-12 lit1-tk-luc reporter; % of Δ7-dafachronic acid response; activation, % at 6.8 µM; 3,400 tested, 61% active;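 active means mean activation across triplicate tests above the threshold derived from the earlier primary screen, cut at about 5.5% in these data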;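 further: 0% = DMSO only wells and 100% = 3 µM Δ7-dafachronic acid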
* marks the source's active call; other numbers are inactive results; · = no result shown.

SMILES | hcDAF-12 act | hgDAF12 agonist | ssDAF-12 act | Wee1 stabilizer | DAX1 inh-1 | DAX1 inh-2 | LXRb hcDAF ctr | hcDAF12 conf
CC(=O)Nc1oc(-c2cccc3ccccc23)nc1C#N | -1 | -2 | -1 | · | 2 | 0 | · | ·
Cc1csc(=O)n1CC(=O)OCC(=O)Nc1cc(Cl)ccc1[N+](=O)[O-] | 7.3* | 1 | 0 | · | 0 | 0 | 0 | 5
COc1ccc(C2Nc3ccccc3C(=O)N2c2ccc(C)cc2)cc1COc1ccccn1 (centres undefined) | 6.9* | 8 | 1 | 2 | -1 | 3.6* | 1 | 8.7*
COc1ccc(C(=O)NCCS(=O)(=O)N2CCc3ccccc3C2)cc1 | 0 | -2 | -1 | · | 0 | 1 | · | ·
COC(=O)c1c(NC(=S)Nc2ccc(F)cc2[N+](=O)[O-])sc2c1CCCCC2 | 9.5* | 2 | 0 | 1 | 1 | -1 | 0 | 2
O=C(NC1CCCCC1)c1ccc2c(c1)OCO2 | 8.3* | 8 | 0 | · | 0 | 1 | 0 | 4
Oc1ccc(Nc2nc(-c3cccnc3)cs2)cc1 | · | · | · | · | 0 | · | · | ·
CCCOc1ccc(-c2csc(N)n2)cc1[N+](=O)[O-] | 1 | 6 | -1 | 3 | 2 | 0 | · | ·
Cc1ccc(N/N=C(\C#N)C(=N)N2CCCCC2)cc1 | 6.9* | 19* | 1.2* | 2 | 7.4* | 3 | 2 | 11*
O=C(c1ccco1)N1CCN(c2ncccn2)CC1 | -1 | 7 | -1 | 0 | 1 | 2 | · | ·
O=S(=O)(c1ccc2nnn(OCc3ccccc3)c2c1)N1CCOCC1 | -2 | 0 | -1 | · | 0 | 1 | · | ·
O=C(NCC1CCCO1)c1cc2cc(F)ccc2[nH]1 (centres undefined) | 7.1* | 2 | 0 | · | 1 | 0 | 0 | 4
COc1cccc2c1C(=O)c1c(O)c3c(c(O)c1C2=O)C[C@@](O)(C(=O)CO)C[C@@H]3OC1CC(N)C(O)C(C)O1 (some centres undefined) | 11* | -4 | 7.3* | · | -2 | -6 | 2 | 5
c1ccc(-c2nnc3sc(-c4ccncc4)nn23)cc1 | -2 | 6 | -2 | 1 | 0 | -1 | · | ·
O=C(C(=O)N1CCN(C/C=C/c2ccccc2)CC1)c1ccccc1 | -3 | 0 | -1 | · | · | 0 | · | ·
O=[N+]([O-])c1ccc(N/N=C/c2cccnc2)cc1 | 0 | 7 | -1 | · | 2 | -1 | · | ·
COC(=O)c1ccc(N=NNc2ccc(C(=O)OC)cc2)cc1 | 10* | 7 | 0 | 0 | -1 | 3 | 1 | 12*
Cc1ccccc1NS(=O)(=O)c1nnc(NC(=O)c2ccc(Br)cc2)s1 | 0 | 0 | -1 | · | 1 | 0 | · | ·
CCOc1ccc(Nc2oc(-c3ccc(Cl)cc3)nc2C#N)cc1 | 0 | 3 | -1 | 2 | 1 | 0 | · | ·
CC(=O)c1cc(-c2cnn(Cc3ccccc3)c2)c(=O)n2c1CCC2 | 1 | 2 | -1 | · | · | 0 | · | ·
O=C1c2ccccc2CC1Sc1nnc(-c2ccccn2)o1 (centres undefined) | 6.7* | 7 | 0 | 1 | -1 | 0 | 0 | 5
Cc1cc2ccccn2c1C(=O)Nc1ccccc1 | 9.7* | 4 | 1.0* | 0 | 1 | 1 | 0 | 9.6*
COC(=O)C1CN(C2CCCC2)CCS(=O)(=O)N1Cc1ccccc1 (centres undefined) | -1 | -2 | -1 | · | · | -1 | · | ·
CN(c1ccccc1)S(=O)(=O)c1ccc(C(=O)Nc2nnc(C3CC3)o2)cc1 | 7.2* | 1 | -1 | -3 | 1 | 0 | 0 | 0
O=C(N/N=C/c1ccccc1)C(O)c1ccccc1 (centres undefined) | 6.7* | 0 | 0 | · | 0 | 0 | 0 | 5.6*
SMILES | hcDAF-12 act | hgDAF12 agonist | ssDAF-12 act | Wee1 stabilizer | DAX1 inh-1 | DAX1 inh-2 | LXRb hcDAF ctr | hcDAF12 conf
c1ccc(CN2CCN(c3nc4ccccc4s3)CC2)cc1 | 1 | 10 | 0 | · | 3 | 1 | · | ·
Cc1csc(N/N=C/c2ccccc2F)n1 | 7.2* | 10 | 1 | · | 3 | 1 | 1 | 10*
COc1cccc(NC(=O)c2cc3ccccc3o/c2=N\O)c1 | 7.5* | 12* | 1.1* | · | -4 | 2 | 2 | 11*
c1cc(SSc2ccncc2)ccn1 | -1 | 0 | -1 | · | 0 | 0 | · | ·
Cc1ccc(S(=O)(=O)NC(=O)NCCCN2CCOCC2)cc1 | 7.6* | 0 | 0 | · | 3 | 0 | 0 | 1
Cc1ccccc1NC(=O)OC1CCC12CCCCC2 (centres undefined) | 1 | 1 | -1 | · | · | 0 | · | ·
CC1CCCC(NC(=O)c2cccc(S(=O)(=O)N3CCOCC3)c2)C1C (centres undefined) | 0 | -1 | -1 | · | 0 | -1 | · | ·
O=c1ncccn1C1OC(CO)C(O)C1O (centres undefined) | -2 | -3 | -1 | · | · | 1 | · | ·
COc1ccc(NC(=O)Nc2nnc(-c3ccco3)s2)cc1 | 8.3* | 12* | 1.2* | 3 | 3 | 2 | 1 | 9.0*
Cn1c(=O)c2cc(S(=O)(=O)N3CCN(c4ccccc4Cl)CC3)ccc2n(C)c1=O | 2 | 0 | -1 | · | · | 1 | · | ·
O=C(CSc1ccc(Cl)cc1)Nc1ccccc1 | 1 | 6 | -1 | · | 1 | 0 | · | ·
CSc1nc(-c2ccc(C)cc2)nc(N)c1C#N | 8.5* | 4 | 2.2* | 0 | 3 | 1 | 1 | 7.8*
CC1(C2CCC3C4CCC5CC6(CCC5(C)C4C(=O)CC32C)OCCO6)OCCO1 (centres undefined) | -1 | 0 | -2 | · | -2 | -2 | · | ·
